Results taken from PubChem BioAssay (EPA / NIEHS).
Where “and” joins values, the source holds several entries; their conditions need not be identical. Equal values may be shown once. More than one record can exist for a structure, and the calls need not agree. Calls of active or inactive are those of the source. How the source made its calls: active means hit-call score of the fitted dose curve at least 0.9, where 1 is the maximum; inactive means score below 0.9.

Assays:
Conditions in all cases: mRNA level, 48 h; actives raise or lower the signal
[1] = read-out: ABC Transporter (ABCC2), ABCC2 (gene 1244); assay: LTEA_HepaRG_ABCC2: Life Technologies and Expression Analysis (LTEA) Assay for ABC Transporter (ABCC2) using HepaRG (AID 2283464)
How it was run: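 After plating and 48 h culture, HepaRG medium is replaced with serum-free induction medium and chemicals are added (8 concentrations, max 100 uM, 0.5% DMSO) for 48 h. Total RNA then undergoes qRT-PCR for ABCC2 with housekeeping normalization.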

[2] = read-out: Broad substrate specificity ATP-binding cassette transporter ABCG2 (Homo sapiens) (UniProt Q9UNQ0); assay: LTEA_HepaRG_ABCG2: Life Technologies and Expression Analysis (LTEA) Assay for ABC Transporter (ABCG2) using HepaRG (AID 2283465)
How it was run: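 Gene expression of ABCG2 in HepaRG liver cells is quantified by qRT-PCR following 48 h exposure across an eight-point series topping at 100 uM. Values come from bidirectional fitting relative to DMSO vehicle.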

[3] = read-out: ATP-citrate lyase (ACLY), ACLY (gene 47); assay: LTEA_HepaRG_ACLY: Life Technologies and Expression Analysis (LTEA) Assay for ATP-citrate lyase (ACLY) using HepaRG (AID 2283466)
How it was run: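 ACLY expression changes in human HepaRG liver cells are quantified by qRT-PCR after 48 h exposure to test chemicals (maximum 100 uM, half-log steps). Values are fitted in both directions relative to 0.5% DMSO vehicle.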

[4] = read-out: Peroxisomal acyl-coenzyme A oxidase 1 (ACOX1) gene, ACOX1 (gene 51); assay: LTEA_HepaRG_ACOX1: Life Technologies and Expression Analysis (LTEA) Assay for Peroxisomal acyl-coenzyme A oxidase 1 (ACOX1) gene using HepaRG (AID 2283467)
How it was run: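 Human HepaRG hepatic cultures, 48 h treatment with test chemicals up to 100 uM. ACOX1 expression read by qRT-PCR relative to 0.5% DMSO vehicle.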

[5] = read-out: Alkaline Phosphatase, Placental (ALPP) gene, ALPP (gene 250); assay: LTEA_HepaRG_ALPP: Life Technologies and Expression Analysis (LTEA) Assay for Alkaline Phosphatase, Placental (ALPP) gene using HepaRG (AID 2283468);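 on AC50: differentiated human HepaRG liver cells in serum-free induction medium; ALPP transcript by TaqMan qRT-PCR normalized to ACTB GAPDH and POLR2A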
How it was run: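 Using human liver HepaRG cells, chemicals are tested in duplicate over 48 h at half-log concentrations topping at 100 uM; phenobarbital 1 mM serves as induction control. ALPP mRNA change by qRT-PCR, bidirectional fit against vehicle.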

[6] = read-out: Bcl-2 (BAX) gene, BAX (gene 581); assay: LTEA_HepaRG_BAX: Life Technologies and Expression Analysis (LTEA) Assay for Bcl-2 (BAX) gene using HepaRG (AID 2283470)
How it was run: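 Cells were thawed, plated for 48 h, moved to serum-free induction medium and dosed for 48 h (highest concentration 100 uM, half-log steps, 0.5% DMSO). Total RNA was then analysed for BAX expression by qRT-PCR.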

[7] = read-out: adenosine kinase (ADK) gene, ADK (gene 132); assay: LTEA_HepaRG_ADK: Life Technologies and Expression Analysis (LTEA) Assay for adenosine kinase (ADK) gene using HepaRG (AID 2283471)
How it was run: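 Read-out is ADK transcript level measured by qRT-PCR and normalised to three housekeeping genes. Cells are human HepaRG, dosed for 48 h at up to 100 uM in 0.5% DMSO. Gain or loss of signal is fitted against DMSO controls.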

[8] = read-out: Alpha-fetoprotein (AFP) gene, AFP (gene 174); assay: LTEA_HepaRG_AFP: Life Technologies and Expression Analysis (LTEA) Assay for Alpha-fetoprotein (AFP) gene using HepaRG (AID 2283472);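 on AC50: AFP transcript by TaqMan qRT-PCR normalized to ACTB GAPDH and POLR2A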
How it was run: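 Chemicals were tested on differentiated HepaRG cells for 48 hours at eight concentrations up to 100 uM, with 0.5% DMSO as vehicle. AFP expression was then quantified by qRT-PCR and analyzed for gain or loss relative to DMSO.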

[9] = read-out: BCL2L11 (gene 10018); assay: LTEA_HepaRG_BCL2L11: Life Technologies and Expression Analysis (LTEA) Assay for Bcl-2 (BCL2L11) gene using HepaRG (AID 2283473)
How it was run: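 Human hepatic HepaRG cultures are treated 48 h with test chemicals (maximum 100 uM, 0.5% DMSO vehicle). Expression of BCL2L11 is measured by qRT-PCR against ACTB, GAPDH and POLR2A, with activity in either direction scored relative to vehicle.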

[10] = read-out: Bcl-2 (BAD) gene, BAD (gene 572); assay: LTEA_HepaRG_BAD: Life Technologies and Expression Analysis (LTEA) Assay for Bcl-2 (BAD) gene using HepaRG (AID 2283469)
How it was run: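 Activity values reflect up- or down-regulation of BAD mRNA in human HepaRG hepatic cells treated 48 h in serum-free medium, with eight-point half-log dosing capped at 100 uM and 0.5% DMSO vehicle.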

Sequence of Broad substrate specificity ATP-binding cassette transporter ABCG2 (Homo sapiens) (Q9UNQ0 whole entry, looked up): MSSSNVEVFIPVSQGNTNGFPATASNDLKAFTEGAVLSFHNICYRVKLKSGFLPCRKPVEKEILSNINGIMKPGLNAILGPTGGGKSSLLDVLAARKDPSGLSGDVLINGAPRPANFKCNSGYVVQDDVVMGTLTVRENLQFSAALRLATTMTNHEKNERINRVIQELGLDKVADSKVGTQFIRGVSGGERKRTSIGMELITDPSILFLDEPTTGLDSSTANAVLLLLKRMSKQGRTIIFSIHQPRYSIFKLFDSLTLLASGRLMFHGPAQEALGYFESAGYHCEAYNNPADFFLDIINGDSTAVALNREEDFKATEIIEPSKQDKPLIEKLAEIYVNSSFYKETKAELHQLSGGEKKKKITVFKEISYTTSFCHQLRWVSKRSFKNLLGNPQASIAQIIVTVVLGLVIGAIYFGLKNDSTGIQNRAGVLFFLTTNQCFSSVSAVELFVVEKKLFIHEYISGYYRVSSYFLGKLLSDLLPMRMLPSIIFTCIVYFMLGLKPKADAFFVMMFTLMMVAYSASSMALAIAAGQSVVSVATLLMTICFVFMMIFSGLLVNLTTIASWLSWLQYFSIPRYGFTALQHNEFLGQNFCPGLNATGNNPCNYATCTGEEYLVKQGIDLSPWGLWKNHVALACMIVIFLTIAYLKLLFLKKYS

SMILES | outcome [1] | outcome [2] | outcome [3] | outcome [4] | outcome [5] | outcome [6] | outcome [7] | outcome [8] | outcome [9] | outcome [10] | AC50 [1] | AC50 [2] | AC50 [4] | AC50 [5] | AC50 [6] | AC50 [8] | AC50 [9] | AC50 [3] | AC50 [7]
COCCO | inactive | inactive | inactive | inactive | inactive | inactive | inactive | inactive | inactive | – | – | – | – | – | – | – | – | – | –
O=C(c1ccccc1)C1CCCCC1 | inactive | inactive | inactive | inactive | inactive | inactive | inactive | inactive | inactive | inactive | – | – | – | – | – | – | – | – | –
CCCCOC(=O)C(C)Oc1ccc(Oc2ccc(C(F)(F)F)cn2)cc1 (configuration not stated) | inactive | inactive | inactive | inactive | inactive | inactive | inactive | inactive | inactive | inactive | – | – | – | – | – | – | – | – | –
C=CCOC(Cn1ccnc1)c1ccc(Cl)cc1Cl (configuration not stated) | – | – | inactive | – | – | – | inactive | – | – | – | 37.9 µM (active) | 2.47 µM (active) | 45 µM (active) | 50 µM (active) | 33.9 µM (active) | 25.9 µM (active) | 88.6 µM (active) | – | –
C[C@]12CC[C@@H]3c4ccc(O)cc4C[C@@H](CCCCCCCCCS(=O)CCCC(F)(F)C(F)(F)F)[C@H]3[C@@H]1CC[C@@H]2O (some centres not stated) | – | inactive | inactive | – | inactive | inactive | inactive | – | – | – | 22.4 µM (active) | – | 21.1 µM (active) | – | – | 33.1 µM (active) | 0.0755 µM (active) | – | –
CCCCCOC(=O)COc1cc(N2C(=O)C3=C(CCCC3)C2=O)c(F)cc1Cl | inactive | inactive | inactive | inactive | inactive | inactive | inactive | inactive | inactive | – | – | – | – | – | – | – | – | – | –
CSC(=O)c1cccc2nnsc12 | inactive | inactive | inactive | inactive | inactive | inactive | inactive | inactive | inactive | inactive | – | – | – | – | – | – | – | – | –
CC(C)(C)[C@@H](O)[C@@H](Cc1ccc(Cl)cc1)n1cncn1 | – | inactive | – | inactive | inactive | inactive | inactive | inactive | inactive | – | 13.1 µM (active) | – | – | – | – | – | – | 50 µM (active) | –
Cc1nn(C)c(Oc2ccccc2)c1C=NOCc1ccc(C(=O)OC(C)(C)C)cc1 | inactive | – | – | – | – | – | inactive | – | – | inactive | – | 3.96 µM (active) | 1.74 µM (active) | 0.903 µM (active) | 22.2 µM (active) | 4 µM (active) | 2.53 µM (active) | 1.11 µM (active) | –
CCC(C)OC(=O)N1CCCCC1CCO (configuration not stated) | inactive | inactive | inactive | inactive | inactive | inactive | inactive | inactive | inactive | inactive | – | – | – | – | – | – | – | – | –
S=C(S)NCCNC(=S)S.[Mn+2].[S-]C([S-])=NCCN=C([S-])[S-].[Zn+2] | – | – | – | – | inactive | inactive | – | – | inactive | – | 1.09 µM (active) and 988 nM (active) and 1.44 µM (active) | 200 nM (active) and 267 nM (active) and 401 nM (active) | 799 nM (active) and 1.07 µM (active) and 953 nM (active) | 25 µM (active) | 2.35 µM (active) and 1.62 µM (active) | 1.28 µM (active) and 1.55 µM (active) | 3.84 µM (active) | 200 nM (active) and 397 nM (active) and 391 nM (active) | 255 nM (active) and 1.08 µM (active) and 270 nM (active)
CCOC(=O)COc1cc(-n2ncc(C(F)(F)F)c(C)c2=O)c(F)cc1Cl | inactive | inactive | inactive | inactive | inactive | inactive | inactive | inactive | inactive | inactive | – | – | – | – | – | – | – | – | –
CCCOC(=O)c1ccc(C(=O)OCCC)nc1 | inactive | inactive | inactive | inactive | inactive | inactive | inactive | inactive | inactive | inactive | – | – | – | – | – | – | – | – | –
